# This is a sample that favours compounds with a hit; in the whole collection about 21% have one here.
# DT40 TDP1 CPT: qHTS for Inhibitors of human tyrosyl-DNA phosphodiesterase 1 (TDP1): qHTS in cells in presence of CPT; chicken DT40 Tdp1-/-;hTDP1 cells + 20 nM CPT, ATP luminescence, 48 h; Potency, µM (series often up to 46.2 µM), without a hit: top-dose activity change, negative = growth inhibition, actives largely listed as inhibitors; 420,000 compounds, 12% hits; AID 686979, 2013; also: potency is read from the fitted curve at half-maximal effect; nearly all actives have a fitted effect of over 55% in size
#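 Chicken DT40 Tdp1-/- cells stably complemented with human TDP1 were seeded at 400 cells/well in medium containing 20 nM camptothecin, exposed to pin-transferred compounds, and grown at 37 °C for at least 48 hr. Viability was read as ATP luminescence.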
# IL1B secr inh: qHTS for Inhibitors of Inflammasome Signaling: IL-1-beta AlphaLISA Primary Screen | THP-1 LPS/ATP IL-1B secretion, AlphaLISA, 16 h; stronger effect = lower value | activity change, % at 57.5 µM | 360,000 compounds, 4.7% hits | AID 743279, 2014; in the data active = activity change below about -50%; inconclusive = mostly about -30% to -49%
#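 Secreted IL-1B measured by AlphaLISA bead assay after 16 h compound exposure of THP-1 cells; compounds (final up to 57.5 uM) added 1 h before LPS (250 ng/mL) and ATP (1.25 mM) stimulation; lower signal means less secretion.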
# ELG1 repair inh: qHTS screen for small molecules that inhibit ELG1-dependent DNA repair in human embryonic kidney (HEK293T) cells expressing luciferase-tagged ELG1; HEK293T ELG1-luciferase reporter, luminescence, 16 h; DNA damage induced by 5-fluorouridine; Potency, µM (doses to about 46.1 µM), without a hit: at the highest dose activity change, negative = inhibition, hits mostly inhibitors; 330,000 compounds, 2.3% hits; also: potency is read from the fitted curve at half-maximal effect; nearly all actives have a fitted effect of over 55% in size
#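 Luminescence from the luciferase reporter, measured 30 min after ONE-Glo reagent at room temperature, was the read-out. Beforehand, 2,000 cells per well were exposed for 16 hr at 37 °C to 5-fluorouridine together with compound or vehicle.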
# RORgamma inh: qHTS for inhibitors of ROR gamma transcriptional activity | Drosophila S2 Gal4-RORgamma UAS-luciferase reporter, 20 h | Potency, µM (top dose mostly 53.6 µM), for the others: at the top dose activity change, negative = inhibition, most hits filed as inhibitors | 310,000 compounds, 5.4% hits | Nuclear receptor ROR-gamma (Mus musculus), P51450; also: potency is read from the fitted curve at half-maximal effect; nearly all actives have a fitted effect of over 60% in size
# Target sequence (P51450 whole entry, looked up, the tested form may be a part): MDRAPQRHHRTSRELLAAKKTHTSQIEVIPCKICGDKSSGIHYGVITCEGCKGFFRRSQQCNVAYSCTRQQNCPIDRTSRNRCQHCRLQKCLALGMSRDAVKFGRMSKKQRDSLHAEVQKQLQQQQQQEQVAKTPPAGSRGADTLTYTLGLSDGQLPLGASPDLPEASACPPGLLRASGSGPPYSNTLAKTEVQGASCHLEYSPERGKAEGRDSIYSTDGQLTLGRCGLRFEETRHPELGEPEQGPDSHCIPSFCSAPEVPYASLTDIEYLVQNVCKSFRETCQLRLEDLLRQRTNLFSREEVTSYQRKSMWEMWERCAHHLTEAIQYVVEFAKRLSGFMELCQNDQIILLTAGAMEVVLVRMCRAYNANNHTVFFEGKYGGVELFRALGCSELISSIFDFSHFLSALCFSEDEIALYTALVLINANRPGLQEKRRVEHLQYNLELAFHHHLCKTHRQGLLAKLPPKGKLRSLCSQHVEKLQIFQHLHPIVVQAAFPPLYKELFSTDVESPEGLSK
#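 Schneider cells (Drosophila), stable Gal4 DBD–ROR gamma + UAS-luc; 1 hr cmpd preincubation; Cu2+ induction 700 uM final; 20 hr ambient; luminescence.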
# DT40 TDP1 no CPT: qHTS for Inhibitors of human tyrosyl-DNA phosphodiesterase 1 (TDP1): qHTS in cells in absence of CPT; DT40 Tdp1-/- hTDP1 cells, no CPT, ATP luminescence, 48 h; Potency, µM (top dose mostly 46.2 µM), without a hit: at the top dose activity change, negative = growth inhibition, actives largely listed as inhibitors; 420,000 compounds, 15% hits; AID 686978, 2013; also: potency is read from the fitted curve at half-maximal effect; nearly all actives have a fitted effect of over 55% in size
#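 Growth of hTDP1-complemented DT40 Tdp1-knockout cells is measured by ATP luminescence after at least 48 hr compound exposure at 37 °C, with DMSO substituting for the 20 nM CPT used in the parallel screen.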
# Gal4-VP16 FLuc: VP16 counterscreen qHTS for inhibitors of ROR gamma transcriptional activity; AID 2546, 2010; 310,000 compounds, 3.5% hits; Drosophila S2 Gal4-VP16 UAS-luciferase, luminescence, 20 h; Potency, µM (top dose mostly 53.6 µM), for the others: at the highest dose activity, negative = inhibition, usual class: inhibitors;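 also: Gal4-VP16 expression switched on by copper sulfate through the metallothionein promoter; potency is read from the fitted curve at half-maximal effect; nearly all actives have a fitted effect of over 50% in size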
# * marks the source's active call; other numbers are inactive results; ? = inconclusive; . = no result shown; ! = not confirmed by another sample; [ ] = another dose, or the depositor's remark. Unless noted, calls follow the shape of the dose curve; as a rule, active = well fitted curve in the direction sought with a large enough effect; inconclusive = small, poorly fitted or top-dose-only effect, or another doubt; inactive = no such curve, though single readings can be large; an effect the other way counts as inactive or inconclusive. % is scaled to controls: 0 for no effect and ±100 for the full control effect.
SMILES,DT40 TDP1 CPT,IL1B secr inh,ELG1 repair inh,RORgamma inh,DT40 TDP1 no CPT,Gal4-VP16 FLuc
CCNc1nc(NC(C)C)nc(NS(=O)(=O)c2ccc(Cl)cc2)n1,?,-21,-1%,16%,?,-12%
COP(=S)(OC)Oc1ccc(S(=O)(=O)N(C)C)cc1,9%,.,.,33%[10 µM],5%,-3%
CCOc1ccc(CN(CCc2ccc3c(c2)OCO3)Cc2cccc(C)c2)cc1,16µM*,.,.,.,13µM*,.
CCCCCc1cc(O)c2c(c1)OC(C)(C)C1CC=C(C)CC21 (stereo unspecified),.,.,.,31%,.,?
CCCCCCCC(=O)Cl,.,.,.,-16%,.,-4%
O=C(c1csnn1)N1CCC[C@@]2(CCN(Cc3ccncc3)C2)C1,-4%,.,.,6%,-12%,0%
COc1ccc(Br)cc1CNCCc1ccc2c(c1)OCO2,-11%,?,.,.,?,.
O=C(c1ccc(C(F)(F)F)cc1)C1CCCN(Cc2ccncc2)C1 (stereo unspecified),10µM*,-22,14%,?,10µM*,?
COc1ccccc1NC(=O)Cn1c(=O)n(-c2cccc(Cl)c2)c(=O)c2sc3ccccc3c21,13µM*,.,.,.,6.5µM*,.
COc1ccc2c(c1)CC1(CN2C)C(=O)NC(=O)N(CCc2ccccc2)C1=O (stereo unspecified),?,21,-15%,28%,5.8µM*,-1%
COC(=O)C1=C(c2cc3ccccc3o2)C[C@@H]2CC[C@H]1N2C(=O)N1CCCCC1,4.6µM*,31,.,.,2.3µM*,.
Cc1cc(C)c(NC2=NCCS2)cc1C,-24%,28,.,.,?,.
CC(=O)OC(CC(=O)O)C[N+](C)(C)C (stereo unspecified),-1%,0,18µM*,-2%,-8%,9%
O=c1c2ccccc2nc(-c2ccoc2)n1-c1ccccc1Cl,21µM*,-17,-22%,2%,16µM*,9%
CCn1c(O)c(/C=N/NC(=O)c2ccccc2)c(=O)[nH]c1=S,-5%,9,?,7.1µM*,-6%,?
COc1ccccc1CNCC(=O)Nc1cc(S(=O)(=O)N2CCCCC2)ccc1C,?,-60*,?,.,?,.
COc1ccc(OCC(=O)N2CCN(Cc3ccc(SC)cc3)CC2)cc1,?,-4,-7%,9%,23µM*!,4%
O=C1NC(=O)N(CCC2=CCCCC2)C(=O)/C1=C\c1cccs1,?,-14,23%,?,?,?
COC(=O)C1=C(c2ccc(OCc3ccccc3)cc2)C[C@@H]2CC[C@H]1N2C(=O)NCCc1ccc(F)cc1,21µM*,0,.,.,?,.
COc1ccc(-c2nnc3n2N(C(C)=O)C(c2ccc(Cl)c(Cl)c2)=C(C(C)=O)S3)cc1,3.3µM*,.,.,.,4.1µM*,.
COC(=O)[C@]1(C)CC[C@@]2(C)CC[C@@]3(C)C4=CCc5c(cc(O)c(O)c5C)[C@]4(C)CC[C@@]3(C)C2C1 (stereo partly specified),4.6µM*,.,.,?,1.8µM*,16µM*
CN1C2CCC1CC(OC(=O)CCN1CCCC1)C2 (stereo unspecified),-8%,-4,6%,-29%,-6%,-10%
O=C1Nc2ccccc2C2(CCN(CCc3ccc(C(F)(F)F)cc3)CC2)O1,.,.,.,6%,.,-4%
CCc1ccc(-n2nc(C)c3c2NC(=O)CSC3c2ccc(OC)cc2OC)cc1 (stereo unspecified),18µM*,.,.,.,23µM*,.
c1ccc(CCN2CCCC2)cc1,-1%,.,.,.,-7%,.
SMILES,DT40 TDP1 CPT,IL1B secr inh,ELG1 repair inh,RORgamma inh,DT40 TDP1 no CPT,Gal4-VP16 FLuc
NCCc1c[nH]c2ccccc12,?,-13,-4%,13%,-28%,1%
COc1ccc(-c2nc3ccccc3c(=O)n2-c2cccnc2)cc1,?,3,12%,-14%,-20%,-6%
CC(C)[C@H](N)C(=O)OCC(CO)OCn1cnc2c(=O)[nH]c(N)nc21 (stereo partly specified),13µM*,.,.,2%,11µM*,4%
O=c1c([N+](=O)[O-])cn(O)cc1[N+](=O)[O-],-17%,5,.,.,1%,.
Oc1ccccc1-[n+]1c(-c2ccccc2)cc(-c2ccccc2)c(O)c1-c1ccccc1,?,4,25%,.,?,.
O=[N+]([O-])c1ccc(Oc2ccc(N=C=S)cc2)cc1,?,.,.,.,12µM*,.
CN(C)[C@@H]1C(=O)C(C(N)=O)=C(O)[C@@]2(O)C(=O)C3=C(O)c4c(O)ccc(Cl)c4[C@@](C)(O)[C@H]3C[C@@H]12,15µM*!,-4,-5%,-21%,?,-9%
CC12CCC(=O)C=C1CC(N1CC1)C1C2CCC2(C)C(O)CCC12 (stereo unspecified),1.8µM*,-3,.,.,2.6µM*,.
O=C(NCCc1ccccc1)c1ccc2nccnc2c1,?,8,?,-15%,-23%,3%
CC(C)(O)C1O[C@H]2CC[C@@]3(C)[C@@](O)(CC[C@H]4Cc5c([nH]c6ccccc56)[C@@]43C)C2=CC1=O (stereo partly specified),21µM*,.,.,.,24µM*,.
N#CC(=C(O)c1ccc(S(=O)(=O)N(CCCl)CCCl)cc1)c1nc2ccccc2[nH]1,-7%,35,.,.,-3%,.
CC(C)(OOC(C)(C)c1ccccc1)c1ccccc1,.,.,.,43%,.,4%
Cc1sc2ncnc(N3CCC(C(=O)Nc4ccc(C#N)c(Cl)c4)CC3)c2c1C,18µM*,12,?,.,?,.
C[C@]12CCC3C(CCC4=C(Cl)C(=O)CC[C@@]43C)C1CCC2O (stereo partly specified),.,.,.,-9%,.,5%
CCOc1ccc2nc(N3CCC(C(=O)N4CCC5(CC4)OCCO5)CC3)sc2c1,?,-4,?,2%,?,-2%
CC(C)=CCCC1(C)C=Cc2c(O)c3c(c(CC=C(C)C)c2O1)OC12C(=CC4CC1C(C)(C)OC2(C/C=C(/C)C(=O)O)C4O)C3=O (stereo unspecified),4.6µM*,.,.,2.8µM*,3.7µM*,2.2µM*
O=C(C[n+]1ccn(CCCNP2(=O)C=C(c3ccccc3)OC(c3ccccc3)=C2)c1)c1ccccc1,?,-55*,-17%,-4%,?,-11%
